# PostGolgi ctrl – inhibits growth of the yeast control strain; inhibition, % at 10 µM; 98,000 tested, 5% active; efflux-deficient yeast background strain, growth absorbance A615, 16 h; AID 738
# CYP2C9 activ – CYP2C9 (human) activation; P11712; recombinant CYP2C9, luciferin-H conversion, luminescence; stronger effect = higher value; factor 1 = untreated enzyme, 0 = blocked; activation factor at 5 µM; 96,000 tested, 1.4% active;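 active = activation factor of 2 or more for CYP2C9 at a 5 µM dose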;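 note: 0 = sulfaphenazole-blocked wells and 1 = vehicle-only wells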
# CYP2C19 inh – blocks human cytochrome P450 2C19 | P33261 | CYP2C19 Supersomes, luciferin-H EGE luminescence, 30 min | inhibition, % at 5 µM | 96,000 tested, 21% active;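 active = CYP2C19 inhibition above a set limit at 5 µM in the primary screen, cut at about 50% in these data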;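 note: plate controls were negative control wells for no effect and 2.5 mM tranylcypromine positive control for full effect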
# Target sequence (P33261 whole entry, looked up): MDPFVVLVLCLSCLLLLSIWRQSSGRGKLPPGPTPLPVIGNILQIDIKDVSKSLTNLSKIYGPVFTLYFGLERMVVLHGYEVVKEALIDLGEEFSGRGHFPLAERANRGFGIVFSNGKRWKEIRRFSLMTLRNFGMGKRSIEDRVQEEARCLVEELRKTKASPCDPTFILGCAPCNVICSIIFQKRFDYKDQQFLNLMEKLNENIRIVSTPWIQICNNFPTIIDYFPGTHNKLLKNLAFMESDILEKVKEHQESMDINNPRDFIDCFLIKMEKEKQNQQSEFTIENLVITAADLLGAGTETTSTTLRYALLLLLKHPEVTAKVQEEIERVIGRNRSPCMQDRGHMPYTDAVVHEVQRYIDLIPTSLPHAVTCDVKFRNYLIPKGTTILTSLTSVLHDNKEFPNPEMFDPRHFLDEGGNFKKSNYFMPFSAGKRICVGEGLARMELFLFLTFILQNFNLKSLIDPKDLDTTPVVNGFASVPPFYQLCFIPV
# CYP2C9 inhib – inhibitors of human CYP2C9; P11712; CYP2C9 Supersomes, luciferin-H conversion, luminescence; inhibition, % at 5 µM; 96,000 tested, 20% active; AID 777;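 active = blocking of liver enzyme CYP2C9 beyond about 50% at 5 µM, limit read from the data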
# PostGolgi yeast – growth inhibition of a yeast mutant, post-Golgi transport screen. AID 739. inhibition, % at 10 µM. post-Golgi transport phenotypic cell assay. 98,000 tested, 0.9% active;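 note: yeast cells grown in 1536-well plates; yeast grown about 18 h at 30C before absorbance read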
# CYP2C19 activ – increases human CYP2C19 enzyme activity; P33261; recombinant CYP2C19, luciferin-H EGE luminescence; stronger effect = higher value; 0 = fully inhibited enzyme, 1 = untreated enzyme; activation factor at 5 µM; 96,000 tested, under 10 active; AID 1025;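 active = activation factor of at least 2 at 5 µM in the primary screen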;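 note: 0 = wells with 2.5 mM tranylcypromine and 1 = vehicle-only wells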
# * hit, by the source's call; . = no result shown. In the library only some 32% were active in any assay of this set; here they are far more common. Cut-off read from the data, not from the text of the source, unless noted: active = inhibition above about 30%; inactive = the rest.
SMILES,PostGolgi ctrl,CYP2C9 activ,CYP2C19 inh,CYP2C9 inhib,PostGolgi yeast,CYP2C19 activ
O=c1cc2c(nn1Cc1ccc(Cl)cc1Cl)-c1ccccc1CC2,27,0.3,51*,67*,-2,0.5
COC(=O)c1oc2ccc(Br)cc2c1NC(=O)CCCN1C(=O)c2ccccc2C1=O,6,0.4,43,64*,-11,0.6
CC(C)COCC1CC2(CC(C)C(=O)CC2=O)C(=O)O1 (stereo not given),-8,0.8,8,21,2,0.9
CC(C)(C)NC(=O)CC(CC(=O)O)c1ccccc1 (stereo not given),12,1,-4,-2,-9,1
Cc1onc(-c2ccccc2Cl)c1C(=O)Nc1ccccc1C(N)=O,1,0.6,56*,38,1,0.4
Clc1ccc(NCc2nnc3n2CCCCC3)cc1,-4,1,55*,2,2,0.5
Cc1ccc(-n2c(SCC3CCCCO3)nnc2-c2ccco2)cc1 (stereo not given),18,0.4,13,58*,-5,0.9
CCOC(=O)Cc1c(C)nc2c(-c3cccc(Br)c3)c[nH]n2c1=O,23,0.3,15,74*,11,0.9
CC(CN1CCCCC1)OC(=O)C(C)(c1ccccc1)c1ccccc1 (stereo not given),2,0.3,54*,68*,0,0.5
CC12CCC(C(=O)Nc3ncc([N+](=O)[O-])s3)(OC1=O)C2(C)C (stereo not given),14,1.1,-19,-6,-3,1.2
c1ccc(Cn2nnnc2C(c2cccs2)N2CCOCC2)cc1 (stereo not given),-4,1,63*,5,2,0.4
COc1ccc(OC)c(C2CC(=O)C(C)C(c3cc(OC)ccc3OC)N2)c1 (stereo not given),10,0.2,35,76*,-1,0.6
O=C(NCCCN1CCOCC1)c1c(O)c2cc(Br)cc(Br)c2[nH]c1=O,.,0.9,-15,8,.,1.2
COC(=O)c1cccc(N(C(=O)CNC(=O)c2ccco2)C(C(=O)NC2CCCC2)c2ccco2)c1 (stereo not given),20,0.4,25,64*,7,0.7
CCCc1ncc(C(O)c2ccc(OC)cc2)n1C (stereo not given),14,0.8,17,25,0,0.8
CCOc1c(Cl)cc(C(=O)Nc2ccccc2C(=O)O)cc1Cl,3,0.4,-5,59*,-12,1.1
Cc1ccc(S(=O)(=O)/N=C2/NC(=O)/C(=C\c3ccco3)S2)cc1,5,0.6,19,43,0,0.8
Cc1ccccc1-n1c(C)nnc1SCC(=O)NCC1CCCO1 (stereo not given),8,1.6,10,-55,14,0.9
Cc1onc(-c2ccccc2Cl)c1C(=O)Nc1cccc2nsnc12,-2,0.7,1,34,-3,1
CN1CCN(C(=O)CN(CCc2ccccc2)S(C)(=O)=O)CC1,17,1,40,2,8,0.6
CC(C)n1c(SCc2ccccc2F)nc2c1c(=O)n(C)c(=O)n2C,20,0.3,60*,74*,1,0.4
Cc1cc(SCNC(=O)c2ccccc2)ncn1,6,1.1,20,-7,-4,0.8
C/C(Cn1nc([N+](=O)[O-])cc1C)=N\NC(=O)c1ccc(O)cc1O,2,0.9,5,14,18,0.9
CCN(CC)S(=O)(=O)c1ccc(C(=O)NCCc2cc3c(OC)ccc(OC)c3[nH]c2=O)cc1,3,0.2,34,85*,8,0.7
COc1cc(-c2cn(S(=O)(=O)c3cccc4nsnc34)nc2N)cc(OC)c1OC,7,0.1,96*,88*,4,0
SMILES,PostGolgi ctrl,CYP2C9 activ,CYP2C19 inh,CYP2C9 inhib,PostGolgi yeast,CYP2C19 activ
N#Cc1ccc(CSc2nnc(-c3cccs3)n2-c2ccccc2)cc1,43*,0.1,93*,92*,-5,0.1
N=c1n(CCN2CCOCC2)c2ccccc2n1Cc1ccccc1Br,10,1,0,0,10,1
Cc1onc(-c2ccccc2)c1C(=O)N1CC(C)OC(C)C1 (stereo not given),22,1,12,-1,1,0.9
Cc1cc(NC(=O)C2COc3ccccc3O2)no1 (stereo not given),2,0.6,61*,38,9,0.4
COc1cc(C2C(C#N)=C(C)NC3=C2C(=O)CC(C)(C)C3)cc(OC)c1O (stereo not given),11,0.8,4,19,-9,1
Cc1ccc(CNC(=O)Cc2cccs2)cc1,15,1,90*,-4,-2,0.1
Cc1ccnc(NS(=O)(=O)c2ccc(NC(=O)C34CC5CC(CC(C5)C3)C4)cc2)n1,-6,0.9,-4,12,1,1
COc1ccc(N2CCN(C(=O)CCN3C(=O)c4ccccc4S3(=O)=O)CC2)cc1,5,0.9,4,14,-1,1
O=C(/C=C/c1ccccc1)NC(=S)NNC(=O)c1cccnc1,16,0.5,1,51*,1,1
Cc1ccc(NC(=O)C2C(c3ccccc3)C=CC(c3ccccc3)C2C(=O)O)cc1 (stereo not given),6,0.8,4,25,2,1
CC(C)CC(NC=C1C(=O)OC(C)(C)OC1=O)C(=O)O (stereo not given),3,.,.,.,-9,.
CCCCc1c(C)c2ccc(OC)c(/C(C)=N\O)c2oc1=O,10,0.7,25,34,10,0.7
COCCCNC(=O)CSC1=Nc2ccccc2C2=NC(CC(=O)NCc3ccccc3)C(=O)N12 (stereo not given),5,0.8,4,22,1,1
CCOCCCNC(=O)c1ccc(CS(=O)(=O)Cc2ccc(C)cc2)o1,10,0.8,11,18,5,0.9
CCc1cc2cccc(C)c2nc1SCC(=O)NNC(=O)c1ccco1,38*,1.5,-17,-48,-5,1.2
O=C(NCc1cccnc1)C1CC(c2ccc(F)cc2)=NO1 (stereo not given),9,0.8,10,17,-4,0.9
CC1C(c2ccccc2)C(C#N)(C#N)C2(C#N)C(=O)NC1(N)C2C (stereo not given),1,0.7,98*,34,-4,0
COC(=O)c1cc(Br)c(=O)n(CC(C)C)c1,-3,0.9,27,6,-4,0.7
Cc1cccc(N2CCN(C(=O)c3ccc(N4CCCC4=O)cc3)CC2C)c1 (stereo not given),4,0.7,56*,29,-7,0.4
COc1cc2c(cc1NC(=S)Nc1cccc(C(F)(F)F)c1)oc1ccccc12,14,0.2,70*,79*,-2,0.3
Cc1nc2ccccc2c2oc(C(=O)Nc3ccc4c(c3)OCCO4)cc12,-10,1,-2,4,-1,1
CCCn1c(NCc2ccc(N(C)C)cc2)nc2ccccc21,4,0.8,92*,24,-16,0.1
COc1ccccc1N1C(=O)CCC1(C#N)c1ccccc1 (stereo not given),14,1,3,4,-10,1
CCOC(=O)c1c(NC(=O)CC2SC(N)=NC2=O)sc2c1CCCC2 (stereo not given),8,0.4,18,64*,5,0.8
Cc1cccc(OCCn2nc(C(=O)O)c3ccccc3c2=O)c1,20,0.3,72*,68*,8,0.3
O=C(COC(=O)C1CCC1)NCc1ccccc1Cl,-9,0.7,88*,30,-1,0.1
O=C(NCc1ccco1)c1cc(-c2ccc(Cl)cc2)on1,2,0.8,0,18,-2,1

# Screening data (PubChem)
